The whole screen tested about 5,500 compounds, of which about 2,000 (36%) were called active. About 18% were inconclusive and are not listed. Cut-off read from the data, not from the text of the source: active = normalized growth mostly below about 0.91 (no sharp cut-off); inconclusive = no clear call, values can overlap the other calls; inactive = mostly above about 0.92. The list shows a part of the results.
Test: chemical genetic growth profiling, strain panel (AID 1159580);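 note: tested at 20 µM; growth read once vehicle control cultures reached saturation at 30 °C; 1 = growth at the plate median or of vehicle wells; lower values mean less growth of the strain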
Details: S. cerevisiae deletion strains, growth OD

Measured: normalized growth

CC(C)(C)CC(C)(C)c1ccc(OCCOCC[N+](C)(C)Cc2ccccc2)cc1
active: locus YJR066W, strain TOR1, stronger effect = lower value 0.791 | locus YKL160W, strain elf1, stronger effect = lower value 0.0818 | locus YKR001C, strain vps1, stronger effect = lower value 0.686 | locus YKR026C, strain gcn3, stronger effect = lower value 0.0715 | locus YKR091W, strain srl3, stronger effect = lower value 0.0677 | locus YLL001W, strain dnm1, stronger effect = lower value 0.064 | locus YLL026W, stronger effect = lower value 0.059 | locus YLL041C, strain sdh2, stronger effect = lower value 0.0644 | locus YLR027C, strain aat2, stronger effect = lower value 0.0617 | locus YLR113W, strain HOG1, stronger effect = lower value 0.166 | locus YLR221C, strain rsa3, stronger effect = lower value 0.0654 | locus YLR258W, strain gsy2, stronger effect = lower value 0.0637 | locus YLR262C, strain YPT6 (second series), stronger effect = lower value 0.0738 | locus YLR320W, strain mms22, stronger effect = lower value 0.08 | locus YLR342W, strain FKS1, stronger effect = lower value 0.0831 | locus YLR357W, strain rsc2, stronger effect = lower value 0.132 | locus YLR370C, strain arc18, stronger effect = lower value 0.0619 | locus YLR384C, strain iki3, stronger effect = lower value 0.0611 | locus YML120C, strain ndi1, stronger effect = lower value 0.0599 | locus YMR058W, strain fet3, stronger effect = lower value 0.0666 | locus YMR125W, strain sto1, stronger effect = lower value 0.0985 | locus YMR129W, stronger effect = lower value 0.0605 | locus YMR205C, strain PFK2, stronger effect = lower value 0.112 | locus YMR231W, strain pep5, stronger effect = lower value 0.0717 | locus YNL071W, strain lat1, stronger effect = lower value 0.0629 | locus YNL183C, strain NPR1, stronger effect = lower value 0.73 | locus YNL209W, strain ssb2, stronger effect = lower value 0.0644 | locus YNL248C, strain rpa49, stronger effect = lower value 0.0829 | locus YNL322C, strain KRE1 (second series), stronger effect = lower value 0.0768 | locus YNR049C, strain mso1, stronger effect = lower value 0.0601 | locus YOR001W, strain rrp6, stronger effect = lower value 0.0755 | locus YOR070C, strain gyp1, stronger effect = lower value 0.0589 | locus YOR080W, strain dia2, stronger effect = lower value 0.0709 | locus YOR083W, strain WHI5, stronger effect = lower value 0.0783 | locus YOR106W, strain vam3, stronger effect = lower value 0.0737 | locus YOR231W, strain MKK1, stronger effect = lower value 0.451 | locus YOR265W, strain rbl2, stronger effect = lower value 0.0618 | locus YOR270C, strain vph1, stronger effect = lower value 0.103 | locus YOR290C, strain snf2, stronger effect = lower value 0.0712 | locus YPL051W, strain arl3, stronger effect = lower value 0.0738 | locus YPL078C, strain atp4, stronger effect = lower value 0.0749 | locus YPL106C, strain sse1, stronger effect = lower value 0.108 | locus YPL240C, strain hsp82, stronger effect = lower value 0.0673 | locus YPL256C, strain CLN2, stronger effect = lower value 0.347
inactive: locus YJR043C, strain POL32, stronger effect = lower value 1.03 | locus YKL009W, strain mrt4, stronger effect = lower value 0.965 | locus YKL068W, stronger effect = lower value 1.01 | locus YKL085W, strain MDH1 (second series), stronger effect = lower value 1 | locus YKL085W, strain MDH1, stronger effect = lower value 1 | locus YLR039C, strain RIC1, stronger effect = lower value 0.781 | locus YLR058C, strain SHM2, stronger effect = lower value 0.996 | locus YLR102C, strain apc9, stronger effect = lower value 0.992 | locus YLR262C, strain YPT6, stronger effect = lower value 0.832 | locus YLR268W, strain sec22, stronger effect = lower value 0.974 | locus YLR330W, strain CHS5, stronger effect = lower value 0.993 | locus YLR342W, strain FKS1 (second series), stronger effect = lower value 0.998 | locus YLR371W, strain rom2, stronger effect = lower value 0.992 | locus YLR418C, strain cdc73, stronger effect = lower value 0.871 | locus YML016C, strain PPZ1, stronger effect = lower value 1.01 | locus YML032C, strain rad52, stronger effect = lower value 0.99 | locus YML124C, strain tub3, stronger effect = lower value 0.989 | locus YMR078C, strain ctf18, stronger effect = lower value 0.986 | locus YMR223W, strain ubp8, stronger effect = lower value 0.989 | locus YMR263W, strain SAP30, stronger effect = lower value 0.991 | locus YMR307W, strain GAS1, stronger effect = lower value 1.06 | locus YNL067W, strain RPL9B, stronger effect = lower value 0.977 | locus YNL233W, strain BNI4, stronger effect = lower value 0.984 | locus YNL250W, strain rad50, stronger effect = lower value 0.989 | locus YNL271C, strain bni1, stronger effect = lower value 0.978 | locus YNL298W, strain CLA4, stronger effect = lower value 1.01 | locus YNL307C, strain MCK1, stronger effect = lower value 0.937 | locus YNR052C, strain pop2, stronger effect = lower value 0.99 | locus YOL006C, strain TOP1, stronger effect = lower value 0.864 | locus YOL012C, strain htz1 1.63 | locus YOL147C, strain pex11, stronger effect = lower value 0.985 | locus YOR061W, strain CKA2, stronger effect = lower value 1.01 | locus YOR069W, strain VPS5, stronger effect = lower value 1.01 | locus YOR136W, strain idh2, stronger effect = lower value 0.986 | locus YOR144C, strain elg1, stronger effect = lower value 0.996 | locus YOR184W, strain ser1, stronger effect = lower value 0.954 | locus YOR316C, strain cot1, stronger effect = lower value 0.992 | locus YPL055C, strain LGE1, stronger effect = lower value 0.98 | locus YPL241C, strain CIN2, stronger effect = lower value 1 | locus YPR119W, strain clb2, stronger effect = lower value 0.984 | locus YPR141C, strain kar3, stronger effect = lower value 0.988 | locus YPR163C, strain tif3, stronger effect = lower value 0.981 | locus YPR167C, strain met16, stronger effect = lower value 1.01 | strain wtn01, stronger effect = lower value 0.997

From PubChem BioAssay AID1159580 (chemical genetic matrix, 2015)
